Yeast superoxide – reduction of superoxide in aged yeast, primary screen, HTS; S. cerevisiae aged cells, superoxide DHE fluorescence; active compounds read low; superoxide response (% of plate mean), % at 10 µM; 0.18% of 330,000 active; AID 2690, 2010;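 active means superoxide response under a set limit, about three screen SD below normal, cut at about 65% in these data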;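 further: yeast aged for seven days with compound at 30 °C before DHE staining; 100% = average MFI of all compound-treated wells on the plate with controls excluded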
aDG glyco up – activators of alpha-DG glycosylation, primary screen, uHTS, Pro5-aDG cells, AlphaScreen; 0.22% of 360,000 active; activation, % at 10 µM; alpha-DG glycosylation AlphaScreen (IIH6); 0% Pro5, 100% B10-LARGE cell signal;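 active means activation of at least 8% versus controls, or a plate z-score of at least 8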;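 further: Pro5 are CHO cells carrying HIG-tagged alpha-DG that lacks glycosylation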
SUMO Mot1 rescue – yeast Mot1-301 growth rescue at high temperature, primary screen, SUMOylation pathway inhibitor project, S. cerevisiae, ATP luminescence, 38.5C; S. cerevisiae Mot1-301 growth rescue; percent above DMSO median, 100 means doubled; growth rescue, % at 18.8 µM; 1% of 320,000 active; AID 2716, 2010;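 active means every valid replicate shows activation above 250% relative to neutral control wells; inactive means the rest, any valid replicate at or below 250%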;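 further: OY570 slx delta 5 strain wells were the positive control but not used for scaling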
FAS TE block – FAS thioesterase domain inhibitors, primary screen, biochemical, fluorescence intensity, uHTS; Fatty acid synthase (Homo sapiens), P49327; recombinant FAS-TE, OMFH fluorogenic substrate, fluorescence endpoint; inhibition, % at 15 µM; 0.67% of 360,000 active;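 active means compounds whose normalised, plate-corrected inhibition of enzyme fluorescence in the single-dose primary screen is 50% or more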;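 further: 0% = DMSO with enzyme and 100% = substrate without enzyme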
MPTP inh – mitochondrial permeability transition pore inhibitors, primary screen, biochemical, isolated mouse mitochondria, absorbance; Ca2+ swelling absorbance, 30 min; inhibition, % at 10 µM; 1.4% of 360,000 active; AID 602449, 2012;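 active means inhibition of 50% or more, scaled per plate between neutral and stimulator controls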;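 further: 0% = DMSO wells given calcium and 100% = 1 mM EGTA wells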
H9c2 protect – cardioprotection against H2O2-induced cell death, primary screen, uHTS, H9c2 cells, ATPLite luminescence. 0.63% of 360,000 active. protection from H2O2 cell death, % at 20 µM. H9c2 cardiomyocytes, H2O2 injury protection, 2 h;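 active means compounds giving at least 50% protection of heart cells from peroxide-induced death in the single-dose screen, raw or plate-pattern-corrected value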;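 further: 0% = DMSO wells with peroxide and 100% = DMSO wells without peroxide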
MPTP counter – fluorescence retest of MPTP screen hits in isolated mitochondria, single concentration. shares compounds with MPTP inh. membrane potential, Rhodamine 123 fluorescence. inhibition, % at 10 µM. 78% of 5,000 active; in the data active means inhibition above about 22%;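 further: 0% = DMSO vehicle and 100% = positive control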
MPTP swell DR – mitochondrial permeability transition pore inhibitors, dose response, biochemical, absorbance, uHTS hits | shares compounds with MPTP inh | isolated mitochondria swelling | IC50, µM | 58% of 780 active | AID 651561, 2012; in the data active means IC50 below about 20 µM
MPTP cs DR – fluorescent counter-screen in isolated mitochondria, dose response, counter-screen for MPTP inhibitor project, biochemical, fluorescence, uHTS hits; shares compounds with MPTP inh; IC50, µM; isolated mitochondria counterscreen, fluorescence read-out; 49% of 780 active; AID 651564, 2012; in the data active means IC50 below about 80 µM
* marks the source's active call; other numbers are inactive results; nt = no result given. Sampled rows, rich in hits. Any-hit rate of the full collection: about 3.8%.

SMILES | Yeast superoxide | aDG glyco up | SUMO Mot1 rescue | FAS TE block | MPTP inh | H9c2 protect | MPTP counter | others
O=C(NC(=S)Nc1nc(-c2cccc([N+](=O)[O-])c2)cs1)c1cc(Cl)ccc1Cl | 105.2 | 0.6 | 7.2 | 21.0 | 56.7* | -7.0 | 12.9 | MPTP swell DR=19.5*;MPTP cs DR=<2.5*
COCCCN(C(=S)Nc1ccc(C)cc1Cl)C(C)c1ccncc1 (stereo not given) | 97.1 | 0.0 | 8.2 | -15.4 | 0.4 | -1.3 | nt
CCOC(=O)c1cc2c(ccc3ccccc32)oc1=O | 124.1 | 0.1 | -6.3 | -0.4 | 2.2 | 9.4 | nt
CCN(CC)S(=O)(=O)c1cc([N+](=O)[O-])ccc1NNC(=O)Nc1ccccc1OC | 101.6 | 0.3 | 5.0 | 12.6 | 2.9 | 15.5 | nt
FC(F)(F)Oc1ccc(NC(=S)Nc2ccc(OC(F)(F)F)cc2)cc1 | 101.5 | 0.3 | 2.8 | 8.3 | 95.0* | -16.5 | 71.0*
Cc1ccc2sc(N(CCCN(C)C)C(=O)c3ccc(S(=O)(=O)N(C)C4CCCCC4)cc3)nc2c1C | 94.7 | 0.6 | -28.9 | 26.0 | 88.4* | -14.9 | -18.3
Cc1ccc(S(=O)(=O)N(C)C)cc1NC(=O)COC(=O)CNC(=O)c1cccs1 | 120.6 | 0.0 | -13.5 | -2.0 | -0.5 | 6.5 | nt
O=Cc1coc2ccc3ccccc3c2c1=O | 100.9 | 0.1 | 77.4 | -0.2 | 0.9 | -3.1 | nt
CC(C)CNC(=O)COc1ccc(Sc2ccc(OCC(=O)NCC(C)C)cc2)cc1 | 109.7 | 2.5 | -7.2 | -10.5 | 53.3* | -8.1 | 19.8 | MPTP swell DR=5.36*;MPTP cs DR=>80
Cc1[nH]c2ccc(F)cc2c1CCN(Cc1cccnc1)C(=S)Nc1ccccc1 | 94.1 | 0.0 | -4.9 | 0.5 | 0.1 | 5.0 | nt
COc1ccc(C)cc1NC(=O)c1ccccc1NS(=O)(=O)c1ccc(Cl)s1 | 118.3 | 0.5 | 20.4 | 11.7 | 88.1* | -23.9 | 61.0*
Cc1ccc(S(=O)(=O)NCc2ccc(C(=O)N3CCN(c4ccc([N+](=O)[O-])cc4)CC3)cc2)cc1 | 84.5 | 1.3 | 114.4 | 10.6 | 2.4 | -7.0 | nt
Cc1ccc(S(=O)(=O)NNC(=O)Nc2ccc(Cl)c(Cl)c2)cc1 | 103.2 | -0.1 | 108.4 | 0.7 | 86.2* | -1.2 | 97.1*
COC(=O)NNC(=O)COc1cc(C)ccc1C | 93.3 | -0.4 | -1.2 | -10.9 | -1.4 | 4.2 | nt
C=C(C)Cn1c(SCC(=O)N/N=C/c2c(O)ccc3ccccc23)nc2ccccc2c1=O | 106.1 | 0.4 | -10.5 | 36.1 | 66.4* | 69.3* | 56.1*
COc1ccc(NC(=O)CSc2nnnn2-c2ccc(OC)cc2)cc1 | 96.5 | 0.2 | -10.5 | -11.0 | 1.3 | -0.6 | nt
Oc1c(Cl)cc(Cl)cc1CNc1nc2ccccc2[nH]1 | 96.0 | 0.1 | -16.4 | 1.4 | 71.7* | -18.7 | 76.7*
Cc1ccc(C(O)c2ncc(-c3ccccc3F)[nH]2)c(C)c1 (stereo not given) | nt | -0.1 | nt | -1.7 | -1.4 | -4.6 | nt
Cc1ccc(NC(=O)Nc2cccc([N+](=O)[O-])c2)cc1F | 106.5 | 0.3 | -9.2 | 42.9 | 104.8* | -26.8 | 69.8*
C/C(=C\c1ccccc1)C(=O)Nc1nc2ccc([N+](=O)[O-])cc2s1 | 95.0 | 0.4 | -5.0 | -9.5 | 53.4* | -16.3 | 65.6*
O=[N+]([O-])c1ccc(N2CCN(S(=O)(=O)Cc3ccccc3)CC2)cc1N1CCOCC1 | 86.7 | -0.4 | -9.3 | 12.6 | -4.3 | 5.6 | nt
O=C(CCCCCCN1C(=O)c2ccccc2C1=O)Nc1nccs1 | 110.4 | -0.1 | 1.7 | -0.4 | 66.4* | -7.9 | -1.2 | MPTP swell DR=>100;MPTP cs DR=>80
Cn1nc(C(C)(C)C)cc1C(=O)NCc1ccc2c(c1)OCO2 | 71.5 | 4.2 | -7.1 | 6.4 | 100.8* | -17.9 | 105.0*
Cc1cn2c(N)c(C=C3C=C(Cl)C(=O)C(Cl)=C3)c(=O)nc2s1 | nt | -0.4 | nt | -10.6 | 87.2* | -2.1 | 83.0*
O=C(COC(=O)C1CC2C=CC1C2)Nc1cccc(S(=O)(=O)N2CCCCCC2)c1 (stereo not given) | 105.0 | 0.2 | 6.5 | 19.8 | 65.1* | -18.2 | 70.2*
SMILES | Yeast superoxide | aDG glyco up | SUMO Mot1 rescue | FAS TE block | MPTP inh | H9c2 protect | MPTP counter | others
Cc1ccc(NC(=O)c2cc(S(=O)(=O)NCCC3=CCCCC3)ccc2F)cc1F | 96.6 | 2.9 | -1.6 | 43.8 | 82.7* | -14.7 | 78.3*
C/C(=N\Nc1ccc(C(=O)O)cc1)c1ccc(S(=O)(=O)NCc2ccco2)cc1 | 92.4 | -0.2 | 48.1 | -0.2 | 0.8 | -2.0 | nt
Oc1ccc(Cl)c(CN2CCN(c3ncc(Cc4ccccc4)cn3)CC2)c1 | nt | -0.1 | nt | nt | 11.1 | nt | nt
CSc1ccc(S(=O)(=O)NCC(=O)OCC(=O)N2CCC(C)CC2)cc1[N+](=O)[O-] | 90.2 | 0.2 | -8.1 | 5.0 | -0.7 | 24.4 | nt
COC(=O)c1c(NC(=O)/C=C/c2ccco2)sc2c1CCC2 | 114.7 | 0.1 | -3.4 | -9.8 | -0.4 | -1.0 | nt
Fc1cccc(NC(=S)Nc2ccc(Br)cc2)c1 | 102.6 | -0.1 | 69.7 | 10.6 | 110.2* | -29.7 | 96.1*
Cc1ccc2cc3c(nc2c1)OCC3 | 91.6 | 0.0 | 0.9 | -4.5 | 0.3 | -8.8 | nt
CCN(CC)S(=O)(=O)c1cc([N+](=O)[O-])ccc1NNC(=O)Nc1ccc(F)cc1 | 91.1 | 0.2 | 9.8 | 5.2 | 85.6* | -18.1 | 91.6*
CC(C)Cn1c(/C=N/Nc2nc3ccccc3[nH]2)nc2ccccc21 | nt | 0.4 | nt | -9.1 | 99.7* | -14.0 | 74.0*
COc1ccc(C(=O)N/C(=C\c2ccc(SC)cc2)C(=O)NCCCn2ccnc2)cc1OC | 101.1 | -0.1 | 45.2 | -5.9 | -0.6 | 5.9 | nt
O=C(O)c1ccc(-n2nnnc2SCc2cccc(Br)c2)cc1 | 132.0 | 0.1 | -3.5 | -6.4 | 0.5 | 3.5 | nt
COc1cc(CNCCc2c[nH]c3ccccc23)ccc1OCc1ccc(F)cc1 | 96.5 | 2.9 | 216.2 | -16.2 | 70.3* | -37.5 | -25.2
CN(c1ccccc1)S(=O)(=O)c1cccc(NC(=O)c2ccc(Cl)c([N+](=O)[O-])c2)c1 | 137.2 | 1.2 | 20.2 | 44.2 | 95.1* | -29.2 | 84.3*
CN(C)S(=O)(=O)c1ccc(C(=O)NNC(=O)c2ccccc2-n2cccc2)cc1 | 95.0 | -0.1 | -13.5 | 0.4 | -0.2 | 11.8 | nt

Screening data: PubChem, several laboratories
